# Test results reported in paper PMC8384837, “Expanding the binding specificity for RNA recognition by a PUF domain”.
# Substitutions are numbered along the chain they refer to.
# What was measured:
# Assay in all cases: yeast three-hybrid, YBZ-1, SC-Leu-His + 0.5 mM 3-AT, 4 days
# Settings in all cases: tags: N-Gal4 AD-HA kept; label: inside an RPR1-promoter hybrid RNA with tandem MS2 sites; ssRNA
# PUM1 PUF domain R3-RPK = PUM1 PUF domain R3-RPK (Homo sapiens, UniProt Q14671 828-1176, C935R;R936P;Q939K)
# In short: (§1)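 Pumilio-1 PUF domain libraries, randomized (NNK) at the three base-contacting residues of each repeat, were co-expressed with matching RNA elements from a centromeric plasmid in strain YBZ-1 (LexA–MS2 coat fusion, HIS3 reporter). Transformants were plated on SC-Leu (input) and SC-Leu-His + 0.5 mM 3-AT (selection) for four days, and repeat regions were PCR-amplified and Illumina-sequenced. The interaction score is the log2 change in variant frequency from input to selection, with pseudocount 1 where absent.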
# PUM1 PUF domain R4-WSS = PUM1 PUF domain R4-WSS (Homo sapiens, UniProt Q14671 828-1176, N971W;H972S;Q975S)
# In short: as §1
# PUM1 PUF domain R4-ANT = PUM1 PUF domain R4-ANT (Homo sapiens, UniProt Q14671 828-1176, N971A;H972N;Q975T)
# In short: as §1
# PUM1 PUF domain R4-WAW = PUM1 PUF domain R4-WAW (Homo sapiens, UniProt Q14671 828-1176, N971W;H972A;Q975W)
# In short: as §1
# PUM1 PUF domain R7-QCK = PUM1 PUF domain R7-QCK (Homo sapiens, UniProt Q14671 828-1176, S1079Q;N1080C;E1083K)
# In short: as §1
# PUM1 PUF domain R5-RRI = PUM1 PUF domain R5-RRI (Homo sapiens, UniProt Q14671 828-1176, C1007R;Q1011I)
# In short: as §1
# PUM1 PUF domain R5-RNL = PUM1 PUF domain R5-RNL (Homo sapiens, UniProt Q14671 828-1176, C1007R;R1008N;Q1011L)
# In short: as §1
# PUM1 PUF domain R5-QRR = PUM1 PUF domain R5-QRR (Homo sapiens, UniProt Q14671 828-1176, C1007Q;Q1011R)
# In short: as §1
# PUM1 PUF domain R5-KQL = PUM1 PUF domain R5-KQL (Homo sapiens, UniProt Q14671 828-1176, C1007K;R1008Q;Q1011L)
# In short: as §1
# PUM1 PUF domain R6-IYS = molecular target: T1, PUM1 PUF domain R6-IYS (Homo sapiens, UniProt Q14671 828-1176, N1043I;Q1047S)
# T1 sequence: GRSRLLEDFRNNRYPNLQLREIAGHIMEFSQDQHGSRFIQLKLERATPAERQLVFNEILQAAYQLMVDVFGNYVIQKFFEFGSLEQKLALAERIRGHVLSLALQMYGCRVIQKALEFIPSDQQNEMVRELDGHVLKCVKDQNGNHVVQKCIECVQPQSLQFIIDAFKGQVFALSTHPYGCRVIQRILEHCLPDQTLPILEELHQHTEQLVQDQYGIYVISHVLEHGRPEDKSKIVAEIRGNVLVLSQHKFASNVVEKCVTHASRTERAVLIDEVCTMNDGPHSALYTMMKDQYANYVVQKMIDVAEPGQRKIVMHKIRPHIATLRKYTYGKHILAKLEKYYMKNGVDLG
# In short: as §1
# PUM1 PUF domain R4-CMI = PUM1 PUF domain R4-CMI (Homo sapiens, UniProt Q14671 828-1176, N971C;H972M;Q975I)
# In short: as §1
# PUM1 PUF domain R8-YFR = PUM1 PUF domain R8-YFR (Homo sapiens, UniProt Q14671 828-1176, N1122Y;Y1123F;Q1126R)
# In short: as §1
# PUM1 PUF domain R6-WWR = molecular target: T2, PUM1 PUF domain R6-WWR (Homo sapiens, UniProt Q14671 828-1176, N1043W;Y1044W;Q1047R)
# T2 sequence: T1 sequence with I216W, Y217W, S220R
# In short: as §1
# PUM1 PUF domain R8-FYF = PUM1 PUF domain R8-FYF (Homo sapiens, UniProt Q14671 828-1176, N1122F;Q1126F)
# In short: as §1
# Sequence of PUM1 PUF domain R4-WSS (Q14671 828-1176 N971W/H972S/Q975S): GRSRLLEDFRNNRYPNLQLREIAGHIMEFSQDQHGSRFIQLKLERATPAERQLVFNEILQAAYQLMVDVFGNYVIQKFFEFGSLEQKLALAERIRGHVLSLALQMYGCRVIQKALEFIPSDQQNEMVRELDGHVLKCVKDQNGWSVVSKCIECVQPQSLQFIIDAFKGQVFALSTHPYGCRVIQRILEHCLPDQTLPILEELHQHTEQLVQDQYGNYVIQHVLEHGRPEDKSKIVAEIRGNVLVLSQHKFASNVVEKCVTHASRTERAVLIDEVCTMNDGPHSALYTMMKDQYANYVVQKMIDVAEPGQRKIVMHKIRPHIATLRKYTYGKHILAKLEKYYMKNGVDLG
# Sequence of PUM1 PUF domain R4-WAW (Q14671 828-1176 N971W/H972A/Q975W): as the sequence (Q14671 828-1176 N971W/H972S/Q975S) above, with S145A, S148W counted along it
# Sequence of PUM1 PUF domain R5-KQL (Q14671 828-1176 C1007K/R1008Q/Q1011L): as the sequence (Q14671 828-1176 N971W/H972S/Q975S) above, with W144N, S145H, S148Q, C180K, R181Q, Q184L counted along it
# Sequence of PUM1 PUF domain R5-RRI (Q14671 828-1176 C1007R/Q1011I): as the sequence (Q14671 828-1176 N971W/H972S/Q975S) above, with W144N, S145H, S148Q, C180R, Q184I counted along it
# Sequence of PUM1 PUF domain R5-QRR (Q14671 828-1176 C1007Q/Q1011R): as the sequence (Q14671 828-1176 N971W/H972S/Q975S) above, with W144N, S145H, S148Q, C180Q, Q184R counted along it
sequence,measurement,setting,value
GGCUAGAACUAGUGGAUCCCCCGGCGCCCGGCGGCUCGAGCCCGGGUAAGUGUAAUUAGUCUGCAUGCCGCCGGGCGCCAUGCCUGCAGGUCGACUCUAGAAAACAUG,binding signal,PUM1 PUF domain R3-RPK,4.23 log2 enrichment (interaction score)
GGCUAGAACUAGUGGAUCCCCCGGCGCCCGGCGGCUCGAGCCCGGGUAAGUGUAUAUAGUCUGCAUGCCGCCGGGCGCCAUGCCUGCAGGUCGACUCUAGAAAACAUG,binding signal,PUM1 PUF domain R4-WSS,4.4 log2 enrichment (interaction score)
same,binding signal,PUM1 PUF domain R4-ANT,2.52 log2 enrichment (interaction score)
same,binding signal,PUM1 PUF domain R4-WAW,4.31 log2 enrichment (interaction score)
GGCUAGAACUAGUGGAUCCCCCGGCGCCCGGCGGCUCGAGCCCGGGUAAGUCUAAAUAGUCUGCAUGCCGCCGGGCGCCAUGCCUGCAGGUCGACUCUAGAAAACAUG,binding signal,PUM1 PUF domain R7-QCK,3.12 log2 enrichment (interaction score)
GGCUAGAACUAGUGGAUCCCCCGGCGCCCGGCGGCUCGAGCCCGGGUAAGUGUCAAUAGUCUGCAUGCCGCCGGGCGCCAUGCCUGCAGGUCGACUCUAGAAAACAUG,binding signal,PUM1 PUF domain R5-RRI,3.62 log2 enrichment (interaction score)
same,binding signal,PUM1 PUF domain R5-RNL,2.83 log2 enrichment (interaction score)
same,binding signal,PUM1 PUF domain R5-QRR,6.46 log2 enrichment (interaction score)
same,binding signal,PUM1 PUF domain R5-KQL,5.23 log2 enrichment (interaction score)
GGCUAGAACUAGUGGAUCCCCCGGCGCCCGGCGGCUCGAGCCCGGGUAAGUGUACAUAGUCUGCAUGCCGCCGGGCGCCAUGCCUGCAGGUCGACUCUAGAAAACAUG,binding signal,PUM1 PUF domain R4-WSS,2 log2 enrichment (interaction score)
same,binding signal,PUM1 PUF domain R4-WAW,2.47 log2 enrichment (interaction score)
GGCUAGAACUAGUGGAUCCCCCGGCGCCCGGCGGCUCGAGCCCGGGUAAGUGUAAAUAGUCUGCAUGCCGCCGGGCGCCAUGCCUGCAGGUCGACUCUAGAAAACAUG,binding signal,PUM1 PUF domain R6-IYS,2.42 log2 enrichment (interaction score)
same,binding signal,PUM1 PUF domain R4-WSS,2.27 log2 enrichment (interaction score)
same,binding signal,PUM1 PUF domain R5-RRI,2.01 log2 enrichment (interaction score)
same,binding signal,PUM1 PUF domain R4-CMI,2.77 log2 enrichment (interaction score)
same,binding signal,PUM1 PUF domain R5-QRR,1.74 log2 enrichment (interaction score)
same,binding signal,PUM1 PUF domain R4-WAW,5.21 log2 enrichment (interaction score)
same,binding signal,PUM1 PUF domain R8-YFR,5.17 log2 enrichment (interaction score)
same,binding signal,PUM1 PUF domain R6-WWR,5.15 log2 enrichment (interaction score)
same,binding signal,PUM1 PUF domain R5-KQL,1.4 log2 enrichment (interaction score)
GGCUAGAACUAGUGGAUCCCCCGGCGCCCGGCGGCUCGAGCCCGGGUAAGCGUAAAUAGUCUGCAUGCCGCCGGGCGCCAUGCCUGCAGGUCGACUCUAGAAAACAUG,binding signal,PUM1 PUF domain R8-FYF,2.55 log2 enrichment (interaction score)
same,binding signal,PUM1 PUF domain R8-YFR,5.19 log2 enrichment (interaction score)
